{"source": "ChEMBL document CHEMBL1201862", "about": "“PubChem BioAssay data set” (2004)", "note": "Values joined by “and” are separate entries in the source; they are usually repeats but may differ in a detail not shown here. Equal entries are not always repeated.", "data": [{"experiment": "Mycobacterium tuberculosis growth inhibition, dose response, 7H9 media, purified and synthesized compounds, set 8 (AID 588447); call rule not given here", "type": "functional", "values": [{"smiles": "CC(=O)c1ccc(NC(=O)c2ccc(CNc3c(N4CCOCC4)c(=O)c3=O)cc2)cc1", "IC90": "> 100 µM (active)"}, {"smiles": "O=C(C1CCC(CNc2c(N3CCCCC3)c(=O)c2=O)CC1)N1CCCCC1", "note": "(centres undefined)", "IC90": "> 100 µM (active)"}, {"smiles": "CC1CCCN(C(=O)C2CCC(CNc3c(N4CCCCC4)c(=O)c3=O)CC2)C1", "note": "(centres undefined)", "IC90": "> 100 µM (active)"}, {"smiles": "CC1CCCN(C(=O)c2ccc(CNc3c(N4CCCCC4)c(=O)c3=O)cc2)C1", "note": "(centres undefined)", "IC90": "> 100 µM (active)"}, {"smiles": "CCOC(=O)CSc1ncnc2c1cnn2-c1ccccc1", "IC90": "> 75.1 µM (active)"}, {"smiles": "O=C(NCCc1ccc(Cl)cc1)c1ccc(CNc2c(N3CCOCC3)c(=O)c2=O)cc1", "IC90": "> 100 µM (active)"}, {"smiles": "CC1CCN(C(=O)c2ccc(CNc3c(N4CCCC4)c(=O)c3=O)cc2)CC1", "IC90": "> 100 µM (active)"}, {"smiles": "Cc1cccc(N2CCN(C(=O)c3ccc(CNc4c(N5CCC(C)CC5)c(=O)c4=O)cc3)CC2C)c1", "note": "(centres undefined)", "IC90": "> 76.5 µM (active)"}, {"smiles": "CC(C)OC(=O)CSc1ncnc2c1cnn2-c1ccccc1", "IC90": "> 100 µM (active)"}, {"smiles": "O=C(NCCc1ccc(Cl)cc1)C1CCC(CNc2c(N3CCCCC3)c(=O)c2=O)CC1", "note": "(centres undefined)", "IC90": "> 100 µM (active)"}, {"smiles": "O=C(c1ccc(CNc2c(N3CCCC3)c(=O)c2=O)cc1)N1CCc2ccccc2C1", "IC90": "> 100 µM (active)"}, {"smiles": "COc1ccc(N2CCN(C(=O)c3ccc(CNc4c(N5CCOCC5)c(=O)c4=O)cc3)CC2)cc1", "IC90": "> 100 µM (active)"}, {"smiles": "CC1CC(C)CN(C(=O)c2ccc(CNc3c(N4CCCC4)c(=O)c3=O)cc2)C1", "note": "(centres undefined)", "IC90": "> 100 µM (active)"}, {"smiles": "CC1CC(C)CN(C(=O)C2CCC(CNc3c(N4CCCCC4)c(=O)c3=O)CC2)C1", "note": "(centres undefined)", "IC90": "> 75 µM (active) and > 100 µM (active)"}]}]}
